# FECH block: inhibitors of human ferrochelatase. P22830. purified FECH, Ni-mesoporphyrin absorbance 550 nm. calls only at 10 µM (by protocol). 3.3% of 20,000 active. AID 1671448;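 active means enzyme reaction rate more than 3 SD below the solvent-only control wells on the same plate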;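 further: lower slope than DMSO wells means FECH inhibition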
# Starred values were filed as active, the others as inactive; i = inactive; + = active, no number. Only a selection was taken, and hits are over-represented in it overall.
SMILES,FECH block
Cc1ncsc1CCN(C)C(=O)c1cn(C)c2ccccc12,i
Cc1ccc(CN2CCCN(CC(N)=O)S2(=O)=O)cc1,i
Cc1ccc(CN2CCCN(Cc3ccc(Cl)cc3)S2(=O)=O)cc1,+
Cc1ccnc(CC(C)N(C)Cc2cn[nH]c2-c2ccc(F)cc2)c1 (stereo unspecified),i
O=C(CCn1ccccc1=O)N1C[C@@H](c2ccccc2)[C@@H]2[C@H]1C1CCN2CC1,i
